A selection: hits, their analogues and other compounds. The true share with any hit is near 1.3%.
VACV Venus inh: qHTS for Stage-Specific Inhibitors of Vaccinia Orthopoxvirus: Venus Reporter Primary qHTS. Vaccinia virus Venus reporter expression, fluorescence. AID 720580, 2013. actives 0.46% (n = 330,000). Potency, µM (series often up to 36.5 µM), without a hit: at the highest dose activity change, negative = inhibition, hits mostly inhibitors; calls by dose curve; tested in A549 cells; also: nearly all actives have a fitted effect of over 30% in size
VACV mCherry inh: qHTS for Stage-Specific Inhibitors of Vaccinia Orthopoxvirus: mCherry Reporter Primary qHTS; Potency, µM (top dose mostly 36.5 µM), for the others: at the highest dose activity change, negative = inhibition, most hits filed as inhibitors; Vaccinia virus mCherry reporter infection, fluorescence; AID 720579, 2013; actives 0.63% (n = 310,000); calls by dose curve; tested in A549 cells; also: nearly all actives have a fitted effect of over 35% in size
Tb PYK inh: qHTS of Trypanosoma Brucei Inhibitors | AID 624173, 2012 | Potency, µM (highest dose often 76.8 µM), inactives show top-dose activity, negative = inhibition, hits mostly inhibitors | actives 0.12% (n = 410,000) | TbPYK enzyme, Kinase-Glo Plus ATP luminescence, 45 min | pyruvate kinase (Trypanosoma brucei), Q57TT1; also: nearly all actives have a fitted effect of over 50% in size
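Activity of T. brucei pyruvate kinase was followed by Kinase-Glo Plus luminescence after the enzyme reacted 45 min at room temperature with 130 uM ADP (final) and substrate. Test compounds were added before ADP at multiple concentrations.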
AMA1-RON2 inh: qHTS for Inhibitors of AMA1-RON; Towards Development of Antimalarial Drug Lead: Primary Screen; Plasmodium falciparum AMA1 (3D7) - RON2 peptide interaction; AlphaScreen AMA1-biotinylated RON2 peptide binding; Potency, µM (titrated, usually from 58.2 µM), for inactives: top-dose activity change, negative = inhibition, usual class: inhibitors; actives 0.2% (n = 360,000); AID 720542, 2013;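 also: 0% = vehicle wells and -100% = peptide control; nearly all actives have a fitted effect of over 45% in size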
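AMA1 (3D7) with his tag at 25 nM final met compounds first, then biotinylated RON2 peptide at 25 nM; detection used donor plus acceptor beads, 10 µg/mL apiece, read by AlphaScreen after 30 min at room temperature.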
LmPK inh: qHTS Assay for Inhibitors of Leishmania Mexicana Pyruvate Kinase (LmPK); Q27686; AID 1721, 2009; purified LmPK, Kinase-Glo ATP luminescence, 1 h; Potency, µM (top dose mostly 57.5 µM), for the others: at the top dose activity change, negative = inhibition, actives largely listed as inhibitors; actives 0.37% (n = 290,000)
Target sequence (Q27686 whole entry, looked up): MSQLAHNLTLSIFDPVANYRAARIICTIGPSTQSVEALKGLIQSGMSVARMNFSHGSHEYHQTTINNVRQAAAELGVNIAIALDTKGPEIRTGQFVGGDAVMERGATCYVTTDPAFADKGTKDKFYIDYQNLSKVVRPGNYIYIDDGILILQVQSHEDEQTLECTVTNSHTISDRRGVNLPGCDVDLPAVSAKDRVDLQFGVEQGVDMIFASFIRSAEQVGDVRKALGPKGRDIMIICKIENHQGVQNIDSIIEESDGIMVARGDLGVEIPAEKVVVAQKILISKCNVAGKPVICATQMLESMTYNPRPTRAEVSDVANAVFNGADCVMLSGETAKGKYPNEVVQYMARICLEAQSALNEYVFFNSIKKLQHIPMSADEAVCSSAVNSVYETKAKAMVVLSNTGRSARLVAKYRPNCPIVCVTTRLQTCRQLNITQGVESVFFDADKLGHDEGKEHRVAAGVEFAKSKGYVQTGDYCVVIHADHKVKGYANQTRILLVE
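Purified LmPK (0.1 nM) with 0.5 mM PEP and 0.1 mM ADP in imidazole buffer pH 7.2 with MgCl2/KCl, 1 h at room temperature. ATP formed was read by luciferase luminescence and normalized to no-enzyme and uninhibited controls.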
RE007 growth inh: qHTS Assay for Inhibitors of the HIV-1 protein Vpr. S. pombe RE007 Vpr strain, BacTiter-Glo ATP luminescence, 24 h. Potency, µM (highest dose often 92.2 µM), without a hit: at the top dose activity change, negative = less growth, hits mostly inhibitors. actives 0.21% (n = 360,000). AID 651644, 2012; active = well fitted falling curve with a large enough effect; inconclusive = small, poorly fitted or top-dose-only effect; inactive = no such curve, though single readings can be large or run the other way; also: nearly all actives have a fitted effect of over 50% in size
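Fission yeast RE007 carrying one integrated HIV-1 vpr copy, seeded at OD 0.01 in PMG+AL medium with 23 nL pinned compound. Grown 24 h at 30 degrees; viability read by BacTiter-Glo luminescence after 5 min.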
* = called active by the depositor; i = inactive; ? = inconclusive; / = not tested or not shown; [ ] = another dose, or the depositor's remark. Unless noted, calls follow the shape of the dose curve; as a rule, active = well fitted curve in the direction sought with a large enough effect; inconclusive = small, poorly fitted or top-dose-only effect, or another doubt; inactive = no such curve, though single readings can be large; an effect the other way counts as inactive or inconclusive. Unless noted, % is scaled to controls: 0 for no effect and ±100 for the full control effect; potency is read from the fitted curve at half-maximal effect.

SMILES	VACV Venus inh	VACV mCherry inh	Tb PYK inh	AMA1-RON2 inh	LmPK inh	RE007 growth inh
Cc1ccc2nc(-c3ccccc3)cn2c1	-0.1%	i	25.1µM*	8.7%	7.08µM*	44.7µM*
Cc1cc(NCc2ccccn2)n2ncc(-c3ccc(Cl)cc3)c2n1	-21.0%	-23.5%	-2.2%	99.9%	-3.8%	28.2µM*
Cc1ccsc1C(=O)N(Cc1cc2ccc(F)cc2nc1N1CCC(O)CC1)CC1CCCO1 (centres undefined)	4.5%	-7.0%	/	/	/	/
CC1CN(CCC(=O)NC(c2cccnc2)C(F)(F)F)Cc2cc(Cl)ccc2O1 (centres undefined)	-10.3%	-9.8%	/	/	/	/
Oc1ccc(-c2n[nH]c(=S)n2-c2ccc3c(c2)OCCO3)c(O)c1	-26.3%	?	2.82µM*	54.3%	?	/
CC(SC(=S)N1CCOCC1)C(=O)O (centres undefined)	-5.3%	-9.1%[1.46 µM]	-1.8%	0.0%	-0.3%	-9.5%
COC(=O)c1sccc1NC(=O)Nc1ccccc1F	-12.4%	i	?	13.4%	14.1µM*	-22.0%
CC(=O)Nc1ccc(-c2cn3cc(C)ccc3n2)cc1	-22.6%	-6.0%	0.9%	0.0%	-11.5%	-7.5%
COc1cc(/C=C2/C(=O)CNC2=O)ccc1O	/	/	?	-7.5%	-3.6%	-3.6%
COc1ccc(-c2nc3c4c(ncn3n2)-c2ccccc2CC42CCCC2)cc1	-2.7%	-4.2%	-0.6%	1.1%	1.0%	2.5%
Cc1ccccc1Cc1nc2cccnc2n1C1CCN(C(=O)CC2NC(=O)c3ccccc32)CC1 (centres undefined)	6.4%	-5.6%	/	/	/	/
Cc1nc2sccn2c1CN1CCOc2ccc(CN3CCN(c4ccc(F)cc4)CC3)cc2C1	-22.5%	-21.0%	/	/	/	/
COc1cc(-c2n[nH]c(=S)n2-c2cccc(C(F)(F)F)c2)cc(OC)c1OC	-11.9%	i	?	72.5%	?	-12.2%
N=c1n(CCN2CCCCC2)c2ccccc2n1CC(O)c1cccc(Br)c1 (centres undefined)	?	?	-15.6%	-0.8%	1.2%	-10.5%
COc1cccc(F)c1C(C[N+](=O)[O-])c1c(N)n(C)c(=O)n(C)c1=O (centres undefined)	/	/	-1.0%	-2.3%	12.7%	15.8µM*
C=C1CCC[C@]2(C)C[C@H]3OC(=O)C(CNCC(OC)OC)[C@H]3CC12 (some centres undefined)	?	4.47µM*	-3.7%	0.4%	6.2%	2.5%
O=C(N=Nc1c(O)[nH]c2ccccc12)c1cccs1	-20.0%	i	0.3%	10.0%	15.8µM*	-12.1%
Cc1nnc(C)n1/N=C/c1ccc(O)cc1	-2.1%	/	0.6%	3.4%	0.0%	15.8%
COc1cc(OC)c(/C=C/c2ccc3ccccc3[n+]2[O-])c(OC)c1	-7.8%	-9.9%	/	/	/	/
C(=N\Nc1ncnc2sc3c(c12)CCC3)/c1ccncc1	10µM*	11.2µM*	2.5%	12.4%	-1.8%	-0.6%
C[C@H](/C=C/[C@H](C)C(C)(C)O)[C@H]1CC[C@H]2/C(=C/C=C3C[C@@H](O)C[C@H](O)C3)CCC[C@]12C	/	/	6.7%	/	/	/
CN(C)c1ncnc2c1ncn2C1OC(CO)C(O)C1O (centres undefined)	10µM*	12.6µM*	2.9%	-5.9%	-0.7%	-7.5%
CC(C)(CC(=O)NCc1ccc(Cl)cc1Cl)CC1=NS(=O)(=O)c2ccccc2N1	-11.8%	9.0%	-5.7%	/	/	/
COc1cc(OC)c2nc(-c3cc4c(c(OC)c3)OCCN(C(=O)C(C)c3n[nH]c(=O)c5ccccc35)C4)cc(C)c2c1 (centres undefined)	-12.3%	i	/	/	/	/
CCn1c2ccccc2c2cc(NC(=O)COC(=O)c3ccc(O)cc3)ccc21	?	11.2µM*	5.7%	1.8%	/	4.0%
SMILES	VACV Venus inh	VACV mCherry inh	Tb PYK inh	AMA1-RON2 inh	LmPK inh	RE007 growth inh
CCCCCCCC(=O)CC[C@H]1[C@@H](C/C=C/CCCC(=O)OC(C)C)[C@@H](O)C[C@H]1O	/	/	-8.3%	/	/	/
O=c1nc(N/N=C/c2ccccn2)cn[nH]1	?	3.98µM*	-12.8%	-14.7%	-16.0%	14.9%
S=c1[nH]nc(Cc2ccc(Cl)cc2)n1-c1ccc2c(c1)OCCO2	-24.0%	i	2.82µM*	76.3%	?	2.4%
CC(=O)C1CCC2(O)C3CCC4=CC(=O)CCC4(C)C3CCC12C (centres undefined)	-6.2%	-0.3%	-1.2%	-1.4%	/	-21.4%
CSc1nccc(-c2cc(Cl)c3c(c2)CC(CNC(=O)c2ccc(C)nc2)O3)n1 (centres undefined)	-0.4%	i	/	/	/	/
COc1cc2nc(N3CCCN(C)CC3)nc(NC3CCN(C)C3)c2cc1OC (centres undefined)	11.2µM*	?	/	/	/	/
Cc1c([N+](=O)[O-])cc(N2C(=O)C=CC2=O)cc1[N+](=O)[O-]	-0.7%	-9.7%	25.1µM*	-8.9%	/	-15.7%
CC(NC(=O)C1CCOCC1)c1nnc2n1CCN(Cc1ccc(F)cc1)CC2 (centres undefined)	-4.0%	-15.3%	/	/	/	/
Cn1c(N)c(C(C[N+](=O)[O-])c2ccccc2Cl)c(=O)n(C)c1=O (centres undefined)	-11.4%	-6.1%	2.4%	5.3%	/	39.8µM*
COc1cc(O)c(C(CCN2CCOCC2)c2ccc(N(C)C)cc2)c(OC)c1 (centres undefined)	-13.8%	?	-1.6%	20µM*	9.8%	-17.8%
CCOC(=O)C(C)/C(C)=N/NC(N)=S (centres undefined)	?	22.4µM*	-4.4%	97.1%	1.1%	15.6%
COC(=O)c1nn(-c2ccc3c(c2)CCN3C(C)=O)cc1O	/	/	17.8µM*	6.1%	10µM*	-7.0%
Cc1[nH]c2ccc(OC(F)(F)F)cc2c1CCNCc1cccc([N+](=O)[O-])c1	-24.2%	?	-3.5%	?	0.8%	-20.8%
CC(C)(C)OC(=O)C(Cc1ccc(OC(C)(C)C)cc1)NC(=O)CNC(=O)OCc1ccccc1 (centres undefined)	?	11.2µM*	-31.0%	-21.6%	-3.4%	-24.2%
C#CCOCCOCCOCCNc1nc(N2CCN(C(=O)CCCCCCCCCCNC(=O)[C@H](CCCCN)n3cc(C[C@@H](C)CC)nn3)CC2)nc(N2CCN(C(=O)CCCCCCCCCCNC(=O)[C@@H]([C@H](C)O)n3cc(C)nn3)CC2)n1	7.94µM*	11.2µM*	0.9%	?	/	3.1%
Clc1ccc(-c2nc3ccccc3[nH]2)cn1	-15.7%	10.6%	-9.1%	-2.9%	25.1µM*	-16.8%
Cc1nc2ccccn2c1C(=O)N/N=C/c1ccc([N+](=O)[O-])o1	7.08µM*	?	-0.1%	?	-6.1%	-20.8%
CC(C)N(C(=O)[C@H]1C[C@H](CC(=O)NCCCN(C)C)C(=O)N2CCc3c([nH]c4cc(-c5ccco5)ccc34)[C@]12C)C(C)C	?	10µM*	-3.4%	-28.8%	/	-4.9%
CCOC(=O)/C(C#N)=C1/C=C(C)NC(c2ccccc2O)=N1	10µM*	?	-3.8%	34.8%	1.6%	7.9%
CN(Cc1ccncc1)C1CC(=O)N(c2ccc(Cl)cc2)C1=O (centres undefined)	-33.8%	/	1.6%	-4.6%	1.6%	50.1µM*

Screens from PubChem.
